Compound activity (PubChem)
Shown are actives, neighbours in structure and some others; about 12% of the full set was active somewhere.
Pf growth 48h: Primary qHTS for delayed death inhibitors of the malarial parasite plastid, 48 hour incubation; P. falciparum luciferase growth in erythrocytes, 48 h; Potency, µM (series often up to 28.7 µM), for inactives: at the highest dose activity change, negative = inhibition, usual class: inhibitors; 310,000 compounds, 5.9% hits; also: % is scaled to controls: 0 for no effect and ±100 for the full control effect
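Cell-based growth assay: transgenic P. falciparum expressing firefly luciferase, cultured in red cells within RPMI 1640 containing 0.5% w/v Albumax, 24 mM bicarbonate and gentamycin. A drop in luciferase activity indicates inhibition.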
Sm TGR inh: qHTS Assay for the Inhibitors of Schistosoma Mansoni Peroxiredoxins. 360,000 compounds, 3% hits. purified TGR, DTNB reduction, TNB absorbance 405 nm. Schistosoma mansoni thioredoxin glutathione reductase (TGR), Q962Y6. Potency, µM (titrated, usually from 114 µM), for the others: at the top dose activity change, negative = inhibition, usual class: inhibitors; also: % is scaled to controls: 0 for no effect and ±100 for the full control effect; nearly all actives have a fitted effect of over 60% in size
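First, TGR (20 nM dispensed) and NADPH were mixed with compound. Second, a 15 min room-temperature incubation followed. Third, further NADPH and then DTNB were added to start the reaction. Finally, TNB absorbance was monitored kinetically.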
Pf growth 96h: Primary qHTS for delayed death inhibitors of the malarial parasite plastid, 96 hour incubation; P. falciparum luciferase reporter growth, 96 h; Potency, µM (series often up to 28.7 µM), for inactives: at the highest dose activity change, negative = inhibition, most hits filed as inhibitors; 320,000 compounds, 6.9% hits; also: % is scaled to controls: 0 for no effect and ±100 for the full control effect
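Delayed-death screen, second-generation endpoint: infected erythrocytes, 2% hematocrit, 0.05% parasitemia final; 96 hours at 37 C, 5% CO2; luciferase detection reagent; luminescence decrease equals reduced growth.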
SARS PLpro yeast: qHTS of Yeast-based Assay for SARS-CoV PLP; S. cerevisiae expressing SARS-CoV PLpro, growth rescue; Potency, µM (series often up to 32.9 µM), without a hit: at the highest dose activity, positive = growth rescue, hits mostly activators; 330,000 compounds, 0.19% hits; calls by dose curve; also: 0% is about no effect; nearly all actives have a fitted effect of over 55% in size
* hit, by the source's call; ? = inconclusive; / = no result given; ! = not active in a repeat; [ ] = another dose, or the depositor's remark. Unless noted, calls follow the shape of the dose curve; as a rule, active = well fitted curve in the direction sought with a large enough effect; inconclusive = small, poorly fitted or top-dose-only effect, or another doubt; inactive = no such curve, though single readings can be large; an effect the other way counts as inactive or inconclusive. Potency is read from the fitted curve at half-maximal effect.

SMILES | Pf growth 48h | Sm TGR inh | Pf growth 96h | SARS PLpro yeast
CC[C@@]12CCCN3CCc4c(n(c5ccccc45)C(=O)C1)[C@H]32 | ? | / | 6.4µM* | /
O=C(CSc1nc(-c2ccc(F)cc2)cc(C(F)(F)F)n1)NCc1cccs1 | -8% | 3% | 3.3µM* | 26%
COc1ccc(OC)c(-c2nc(C(=O)NC3CCN(Cc4ccccc4)CC3)cc3c2[nH]c2ccccc23)c1 | 8.3µM* | 3% | 3.7µM* | -6%
Cc1nn2c(-c3ccc(S(=O)(=O)N4CCN(C)CC4)o3)nnc2c2ccccc12 | ? | -19% | -28% | -2%
O=c1c2ccccc2nc(-c2ccco2)n1Cc1ccccc1 | 53% | 50µM* | ? | /
COc1cccc(-n2cc(CNCc3c(C(=O)N(C)C)nc4ccc(Cl)cn34)cn2)c1 | 8.3µM* | -6% | ? | 1%
CCOC(=O)c1ccc(NS(=O)(=O)c2cc(-c3onc(C)c3C)ccc2C)cc1 | / | -1% | / | /
CCOc1ccc2[nH]c3c(NCCOC)ncnc3c2c1 | 5% | 5% | ? | 1%
CCc1ccc(N2CC(C(=O)Nc3ccc4c(c3)OCO4)CC2=O)cc1 (stereo not drawn) | -1% | 0% | 12% | -3%
OC(CCc1cccc(Cl)c1)c1cccs1 (stereo not drawn) | / | -16% | 12% | -3%
O=[N+]([O-])c1cc(S(=O)(=O)NCCN2CCOCC2)ccc1Sc1nnnn1-c1ccccc1 | 13µM* | 18µM* | ? | 17%
CC(c1nc2ccccc2c(=O)[nH]1)N(C)c1ccc2ccccc2c1 (stereo not drawn) | 6.6µM* | 5% | 15µM* | 12%
COc1cccc(CSCC(=O)NCCc2ccccc2)c1OC | 5% | 9% | 31% | 1%
CC(OC(=O)c1ccc2c(c1)OCCO2)C(=O)c1ccccc1 (stereo not drawn) | 96% | -3% | 148% | -4%
Cc1cccc(C2c3[nH]c4ccccc4c3CCN2C(=O)c2ccc(=O)[nH]c2)n1 (stereo not drawn) | ? | 2% | -13% | -1%
COCCNC(=O)CSc1nc2cc3c(cc2c(=O)n1CCCC(=O)NCc1ccc2c(c1)OCO2)OCO3 | / | -7% | / | /
O=C(COc1ccc(Cl)cc1)Nc1ccc2nc(SCC(=O)N3CCOCC3)sc2c1 | / | -12% | / | /
O=C1[C@H]2[C@@H](c3ccc(Cl)cc3)N3C(=O)N(c4cccc(F)c4)C(=O)[C@@]3(Cc3ccc(Cl)cc3)[C@H]2C(=O)N1C1CCCCC1 | ? | 9% | ? | 12%
CN(C(=O)c1cccc(NC(=O)Cc2cccc([N+](=O)[O-])c2)c1)C1CC1 | / | / | / | -12%
COc1cc([C@H]2[C@@H]3CCCC[C@]3(O)CCN2Cc2ccccc2F)ccc1O | ? | -17% | 12µM* | 6%
Cc1ccc2nc(SCC(=O)NCc3ccco3)c(C#N)cc2c1 | 71% | ? | 42% | 12%
CCN(CC)N=Nc1ccc(S(=O)(=O)Nc2nc(C)cc(C)n2)cc1 | 0% | 11µM*! | ? | 0%
COc1cc(CCCN2CCNC[C@H]2Cc2cccc3ccccc23)cc(OC)c1OC | / | / | / | 13%
NCCCn1c(C(=O)c2cc(Cl)c(N)c(Cl)c2)c2ccc([N+](=O)[O-])cc2[n+]1[O-] | 12µM* | 40µM* | ? | 8%
CCc1nnc(SCC(=O)N(CC)c2ccccc2)c2cc3oc(C)cc3n12 | / | 0% | / | /
SMILES | Pf growth 48h | Sm TGR inh | Pf growth 96h | SARS PLpro yeast
CCOc1ccc(S(=O)(=O)N(C)c2ccc(OCC(=O)Nc3nccs3)cc2)cc1 | 1.9µM* | 0% | ? | 0%
O=C(CN1C(=O)COc2ccccc21)N1CCOCC1 | -2% | 0% | 10% | -2%
O=C(CN1CCCCC1)c1ccccc1Cl | -16% | -22% | 0% | 5%
O=[N+]([O-])c1ccc(N2CCN(S(=O)(=O)c3ccc(Cl)cc3)CC2)cc1NCc1cccnc1 | 7.4µM* | -1% | ? | 1%
O=C(CN1CCN(S(=O)(=O)/C=C/c2ccccc2)CC1)Nc1ccccc1N1CCOCC1 | ? | 1% | 3.7µM* | -5%
COc1ccc(Br)cc1CNC(=O)CCCn1c(=O)c2cccn2c2ccccc21 | / | -13% | / | /
COc1cc(C(O)CO)ccc1O (stereo not drawn) | -12% | ? | 6% | /
CC(C)[C@]1(c2ccc(Cl)cc2)ON(c2ccccc2C(F)(F)F)C1=O | 1.9µM* | 0% | 1.7µM* | 4%
CCCCC(O)(c1ccc(CC)cc1)C(CN1CCOCC1)c1ccccc1 (stereo not drawn) | 1.9µM* | 2% | -7% | -6%
O=c1c2nncn2ccn1-c1ccc(F)c(F)c1 | / | 2% | / | /
O=C(c1cc(-c2ccco2)nc2ccccc12)N1CCCC(C(F)(F)F)C1 (stereo not drawn) | ? | 35µM* | ? | -5%
COc1ccc(CC(=O)Nc2cccc(/C(C)=N/NC(=O)C3(C)CC3(Br)Br)c2)cc1 (stereo not drawn) | ? | -2% | ? | -7%
Cc1ccc(C)c(N2N=C(C(=O)Nc3ccccc3N3CCOCC3)CCC2=O)c1 | 12µM* | -2% | ? | -1%
Cc1ccc(CNC(=O)c2cn(C)c(=O)c3c2c2ccccc2n3C)o1 | / | 22µM* | / | 5%
CCC1CCCCN1C(=O)COC(=O)c1ccc(Br)o1 (stereo not drawn) | -17% | ? | ? | -2%
CC(C)(O)CC[C@@H](O)[C@](C)(O)C1CC[C@@]2(O)C3=CC(=O)[C@]4(O)C[C@@H](O)[C@@H](O)C[C@]4(C)C3CC[C@]12C (stereo partly drawn) | -3% | -3% | 11% | -1%
CC(=O)c1ccc(N2C(=O)[C@@H]3C(C(=O)CCN4C(=O)c5ccccc5C4=O)=NN[C@@H]3C2=O)cc1 | -2% | -9% | 2.3µM* | 14%
O=C(NCCCN1CCN(c2ccc(F)cc2)CC1)c1ccc2nc(Cc3ccccc3)oc2c1 | / | -1% | / | /
O=C(CCSCCc1ccccn1)Nc1ccccn1 | ? | -3% | 29% | -3%
CC1CCN(CC(=O)N2c3ccccc3CCc3ccccc32)CC1 | 15µM* | -1% | 25% | -5%
NC(=O)C1CCCN(C(=O)c2ccc(Cl)cc2)C1 (stereo not drawn) | 2% | -3% | 28% | 1%
C[n+]1c(/C=C/c2ccc(O)cc2)ccc2ccccc21 | ? | 6% | 2.3µM* | 1%
CC(C)C(=O)NCC(c1ccc2c(c1)OCO2)N1CCN(c2ccccc2)CC1 (stereo not drawn) | / | 2% | / | /
CCCOc1ccc(CNC(=O)C2CCN(C(=O)c3sccc3-n3cccc3)CC2)cc1 | / | 0% | / | /
COc1ccc(OC)c(C(=O)c2ccc(C(=O)Nc3ccc(NC(C)=O)cc3)cc2)c1 | 2% | 5% | -5% | 1%
CCCN1C(=O)/C(=C\C=C2\N(CC)c3ccccc3C2(C)C)SC1=S | 5.2µM* | 7% | -4% | 0%
CC1CCCCN1CCCNC(=O)c1nn(C)c2c1CS(=O)(=O)c1ccccc1-2 (stereo not drawn) | 13% | -26% | 12µM* | -5%
Cc1ccc(-c2cn(CCN)c(-c3ccc(Cl)nc3)n2)cc1 | 10µM* | 1% | -5% | 1%
COc1cc(NC(=O)CC2C(=O)OCCN2Cc2ccccc2)cc(OC)c1 (stereo not drawn) | / | -31% | / | /
CC(C)(C)OC(=O)N1CCN(C(=O)[C@H](Cc2ccc(O)cc2)n2cc(CCO)nn2)CC1 | 35% | -1% | 30% | 0%
